# Measured values from publication PMC7862700, “An all-to-all approach to the identification of sequence-specific readers for epigenetic DNA modifications on cytosine”.
# Tests used:
# Experiment in all cases: DAPPL (digital affinity profiling via proximity ligation, sequencing); 10 mM Tris-HCl pH 7.5, 50 mM NaCl, 1 mM DTT, 4% glycerol, room temperature, 30 min; GST-TFs on glutathione beads, 16-mer random dsDNA library, 0.1% formaldehyde crosslink after washing; high values mean tight binding
# [1] = biological target: T1, FEV (Homo sapiens, UniProt Q99581 1-238); conditions: protein: recombinant; tags: N-terminal GST; dsDNA, one strand shown
# T1 sequence: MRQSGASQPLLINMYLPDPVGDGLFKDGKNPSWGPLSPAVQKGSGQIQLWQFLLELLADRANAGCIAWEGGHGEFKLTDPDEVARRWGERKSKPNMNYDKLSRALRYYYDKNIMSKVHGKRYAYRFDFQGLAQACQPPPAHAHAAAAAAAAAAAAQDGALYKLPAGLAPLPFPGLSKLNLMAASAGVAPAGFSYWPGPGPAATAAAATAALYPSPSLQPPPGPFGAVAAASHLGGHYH
# Summary of the method: (§1)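 GST fusions of human transcription factors were expressed in yeast and captured with glutathione beads. Once given DNA barcodes and pooled alongside a tag-only sample, they were incubated for 30 min at room temperature with 200 nmole of a random double-stranded 16-mer DNA library in Tris/NaCl/DTT/glycerol buffer, then washed, crosslinked (0.1% formaldehyde), proximity-ligated, PCR-amplified and sequenced on an Illumina NextSeq500. The binding signal of each hexamer is its read frequency for a factor divided by its frequency for the tag-only sample.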
# [2] = biological target: ETV5 (Homo sapiens, UniProt P41161 1-510); conditions: protein: recombinant; tags: N-terminal GST; dsDNA, one strand shown
# Summary of the method: as §1
# [3] = biological target: HSF1 (Homo sapiens, UniProt Q00613 1-529); conditions: protein: recombinant; tags: N-terminal GST; chain copies: 3; dsDNA, one strand shown
# Summary of the method: as §1
# [4] = biological target: T2, SPIC (Homo sapiens, UniProt Q8N5J4 1-248); conditions: protein: recombinant; tags: N-terminal GST; dsDNA, one strand shown
# T2 sequence: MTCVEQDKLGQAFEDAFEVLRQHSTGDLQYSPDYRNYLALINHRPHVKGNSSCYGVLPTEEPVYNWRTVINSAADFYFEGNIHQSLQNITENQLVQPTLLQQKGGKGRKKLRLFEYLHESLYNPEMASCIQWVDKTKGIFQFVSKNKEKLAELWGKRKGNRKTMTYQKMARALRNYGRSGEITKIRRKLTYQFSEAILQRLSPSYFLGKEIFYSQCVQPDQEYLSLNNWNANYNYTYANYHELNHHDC
# Summary of the method: as §1
# [5] = biological target: ELF4 (Homo sapiens, UniProt Q99607 1-663); conditions: protein: recombinant; tags: N-terminal GST; dsDNA, one strand shown
# Summary of the method: as §1
# [6] = biological target: T3, ELK4 (Homo sapiens, UniProt P28324-2 1-405); conditions: protein: recombinant; tags: N-terminal GST; dsDNA, one strand shown
# T3 sequence: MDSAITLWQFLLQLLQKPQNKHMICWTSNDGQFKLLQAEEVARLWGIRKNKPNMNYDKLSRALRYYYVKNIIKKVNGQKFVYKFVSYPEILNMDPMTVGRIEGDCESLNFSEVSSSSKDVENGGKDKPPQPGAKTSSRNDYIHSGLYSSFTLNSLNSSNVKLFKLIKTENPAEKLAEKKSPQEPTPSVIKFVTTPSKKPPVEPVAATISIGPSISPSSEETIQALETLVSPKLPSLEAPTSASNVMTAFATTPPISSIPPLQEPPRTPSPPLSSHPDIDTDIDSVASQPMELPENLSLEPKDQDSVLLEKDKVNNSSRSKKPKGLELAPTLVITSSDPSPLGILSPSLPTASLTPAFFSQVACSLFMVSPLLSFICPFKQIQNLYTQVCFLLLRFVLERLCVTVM
# Summary of the method: as §1
# [7] = biological target: T4, ETV2 (Homo sapiens, UniProt O00321 1-342); conditions: protein: recombinant; tags: N-terminal GST; dsDNA, one strand shown
# T4 sequence: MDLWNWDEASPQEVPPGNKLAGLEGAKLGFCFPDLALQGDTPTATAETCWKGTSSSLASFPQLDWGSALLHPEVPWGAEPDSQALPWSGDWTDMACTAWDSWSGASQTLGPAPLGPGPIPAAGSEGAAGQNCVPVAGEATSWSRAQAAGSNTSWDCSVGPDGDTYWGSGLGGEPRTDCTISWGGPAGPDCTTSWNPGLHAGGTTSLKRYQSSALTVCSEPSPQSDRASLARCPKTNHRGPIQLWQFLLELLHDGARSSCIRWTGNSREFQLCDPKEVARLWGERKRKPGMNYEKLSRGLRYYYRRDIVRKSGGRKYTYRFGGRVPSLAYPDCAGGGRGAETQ
# Summary of the method: as §1
# [8] = biological target: T5, ELF3 (Homo sapiens, UniProt P78545 1-371); conditions: protein: recombinant; tags: N-terminal GST; dsDNA, one strand shown
# T5 sequence: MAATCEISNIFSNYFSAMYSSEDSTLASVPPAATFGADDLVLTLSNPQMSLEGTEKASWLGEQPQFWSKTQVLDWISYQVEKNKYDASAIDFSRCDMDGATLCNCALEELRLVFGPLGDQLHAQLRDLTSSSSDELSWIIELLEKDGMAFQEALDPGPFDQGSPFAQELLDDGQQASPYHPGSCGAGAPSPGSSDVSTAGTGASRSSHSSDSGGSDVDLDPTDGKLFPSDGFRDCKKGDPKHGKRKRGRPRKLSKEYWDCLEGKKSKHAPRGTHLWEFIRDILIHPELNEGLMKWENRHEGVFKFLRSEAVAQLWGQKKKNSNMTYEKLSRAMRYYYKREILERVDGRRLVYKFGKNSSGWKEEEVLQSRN
# Summary of the method: as §1
# [9] = biological target: CRX (Homo sapiens, UniProt O43186 1-299); conditions: protein: recombinant; tags: N-terminal GST; dsDNA, one strand shown
# Summary of the method: as §1
# [10] = biological target: ETV1 (Homo sapiens, UniProt P50549 1-477); conditions: protein: recombinant; tags: N-terminal GST; dsDNA, one strand shown
# Summary of the method: as §1
# [11] = biological target: T6, ERF (Homo sapiens, UniProt P50548 1-548); conditions: protein: recombinant; tags: N-terminal GST; dsDNA, one strand shown
# T6 sequence: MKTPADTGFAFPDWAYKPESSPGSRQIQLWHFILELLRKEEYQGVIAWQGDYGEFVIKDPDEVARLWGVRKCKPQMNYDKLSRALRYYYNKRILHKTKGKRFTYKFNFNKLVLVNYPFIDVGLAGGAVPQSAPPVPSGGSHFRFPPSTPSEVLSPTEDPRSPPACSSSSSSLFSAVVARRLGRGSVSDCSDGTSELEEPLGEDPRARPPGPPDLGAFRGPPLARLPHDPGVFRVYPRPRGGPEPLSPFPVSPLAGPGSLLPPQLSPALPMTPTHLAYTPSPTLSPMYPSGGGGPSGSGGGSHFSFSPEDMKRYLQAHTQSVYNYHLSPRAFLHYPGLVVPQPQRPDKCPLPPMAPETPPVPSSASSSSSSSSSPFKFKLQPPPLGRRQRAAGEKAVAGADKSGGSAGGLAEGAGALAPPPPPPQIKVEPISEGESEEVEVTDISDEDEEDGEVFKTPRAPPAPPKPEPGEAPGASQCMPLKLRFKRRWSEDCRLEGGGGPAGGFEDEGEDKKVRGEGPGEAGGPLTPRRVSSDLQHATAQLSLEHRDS
# Summary of the method: as §1
# [12] = biological target: T7, ETV3L (Homo sapiens, UniProt Q6ZN32 1-361); conditions: protein: recombinant; tags: N-terminal GST; dsDNA, one strand shown
# T7 sequence: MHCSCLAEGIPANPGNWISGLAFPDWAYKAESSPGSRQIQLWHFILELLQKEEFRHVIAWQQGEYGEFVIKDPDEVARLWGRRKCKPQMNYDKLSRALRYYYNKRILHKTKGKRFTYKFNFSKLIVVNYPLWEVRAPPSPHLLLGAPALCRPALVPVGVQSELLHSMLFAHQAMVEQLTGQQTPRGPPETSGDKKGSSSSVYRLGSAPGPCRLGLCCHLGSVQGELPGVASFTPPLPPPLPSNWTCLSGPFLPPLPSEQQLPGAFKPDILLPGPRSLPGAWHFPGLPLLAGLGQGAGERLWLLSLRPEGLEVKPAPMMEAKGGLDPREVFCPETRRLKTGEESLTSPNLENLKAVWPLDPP
# Summary of the method: as §1
# [13] = biological target: T8, ETS2 (Homo sapiens, UniProt P15036 1-469); conditions: protein: recombinant; tags: N-terminal GST; dsDNA, one strand shown
# T8 sequence: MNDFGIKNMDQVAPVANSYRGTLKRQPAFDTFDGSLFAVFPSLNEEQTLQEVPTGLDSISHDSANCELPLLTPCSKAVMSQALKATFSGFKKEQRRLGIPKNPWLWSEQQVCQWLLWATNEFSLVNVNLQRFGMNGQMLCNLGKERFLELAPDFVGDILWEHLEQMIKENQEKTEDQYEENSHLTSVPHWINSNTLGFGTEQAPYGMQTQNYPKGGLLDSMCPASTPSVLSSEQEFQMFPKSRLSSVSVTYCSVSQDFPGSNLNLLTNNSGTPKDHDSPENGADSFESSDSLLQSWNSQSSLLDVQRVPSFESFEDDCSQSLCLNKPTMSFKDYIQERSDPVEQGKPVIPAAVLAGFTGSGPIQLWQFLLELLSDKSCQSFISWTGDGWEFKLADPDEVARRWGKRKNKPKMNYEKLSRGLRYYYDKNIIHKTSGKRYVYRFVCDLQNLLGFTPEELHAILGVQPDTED
# Summary of the method: as §1
# [14] = biological target: T9, SPDEF (Homo sapiens, UniProt O95238 1-335); conditions: protein: recombinant; tags: N-terminal GST; dsDNA, one strand shown
# T9 sequence: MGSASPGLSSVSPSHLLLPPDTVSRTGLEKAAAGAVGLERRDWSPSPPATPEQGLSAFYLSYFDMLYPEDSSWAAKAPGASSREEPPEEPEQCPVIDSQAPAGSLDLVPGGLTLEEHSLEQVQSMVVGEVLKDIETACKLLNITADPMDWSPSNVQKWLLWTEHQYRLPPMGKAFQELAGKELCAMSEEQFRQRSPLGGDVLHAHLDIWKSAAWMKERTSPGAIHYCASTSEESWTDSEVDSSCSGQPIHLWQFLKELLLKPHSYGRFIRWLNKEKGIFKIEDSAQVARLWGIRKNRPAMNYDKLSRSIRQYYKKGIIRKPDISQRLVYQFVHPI
# Summary of the method: as §1
# [15] = biological target: T10, ETV7 (Homo sapiens, UniProt Q9Y603 1-341); conditions: protein: recombinant; tags: N-terminal GST; dsDNA, one strand shown
# T10 sequence: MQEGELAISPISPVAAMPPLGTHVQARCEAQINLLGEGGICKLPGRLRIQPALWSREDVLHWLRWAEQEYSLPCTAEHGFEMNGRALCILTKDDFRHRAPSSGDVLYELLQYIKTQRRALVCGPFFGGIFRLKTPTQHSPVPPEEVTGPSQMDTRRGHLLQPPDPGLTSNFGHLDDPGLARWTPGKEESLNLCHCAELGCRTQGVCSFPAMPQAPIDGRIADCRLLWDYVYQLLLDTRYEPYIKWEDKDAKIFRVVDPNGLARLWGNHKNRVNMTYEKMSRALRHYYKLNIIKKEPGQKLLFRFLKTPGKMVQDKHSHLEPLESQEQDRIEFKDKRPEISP
# Summary of the method: as §1
# [16] = biological target: T11, ELF5 (Homo sapiens, UniProt Q9UKW6-2 1-255); conditions: protein: recombinant; tags: N-terminal GST; dsDNA, one strand shown
# T11 sequence: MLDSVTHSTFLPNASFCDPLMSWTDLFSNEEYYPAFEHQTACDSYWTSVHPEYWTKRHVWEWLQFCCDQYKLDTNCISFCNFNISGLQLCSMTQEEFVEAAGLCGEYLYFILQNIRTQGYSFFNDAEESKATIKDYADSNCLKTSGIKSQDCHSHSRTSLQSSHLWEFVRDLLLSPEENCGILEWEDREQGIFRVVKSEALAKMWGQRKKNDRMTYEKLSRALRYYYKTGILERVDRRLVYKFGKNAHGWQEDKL
# Summary of the method: as §1
# [17] = biological target: T12, ETV3 (Homo sapiens, UniProt P41162-2 1-143); conditions: protein: recombinant; tags: N-terminal GST; dsDNA, one strand shown
# T12 sequence: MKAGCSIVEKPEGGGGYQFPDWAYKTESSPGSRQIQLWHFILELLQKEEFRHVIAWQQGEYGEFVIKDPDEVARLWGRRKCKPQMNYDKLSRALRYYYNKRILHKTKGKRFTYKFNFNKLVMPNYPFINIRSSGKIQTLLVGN
# Summary of the method: as §1
# [18] = biological target: ETV6 (Homo sapiens, UniProt P41212 1-452); conditions: protein: recombinant; tags: N-terminal GST; dsDNA, one strand shown
# Summary of the method: as §1
# Chain of HSF1 (Q00613 whole entry): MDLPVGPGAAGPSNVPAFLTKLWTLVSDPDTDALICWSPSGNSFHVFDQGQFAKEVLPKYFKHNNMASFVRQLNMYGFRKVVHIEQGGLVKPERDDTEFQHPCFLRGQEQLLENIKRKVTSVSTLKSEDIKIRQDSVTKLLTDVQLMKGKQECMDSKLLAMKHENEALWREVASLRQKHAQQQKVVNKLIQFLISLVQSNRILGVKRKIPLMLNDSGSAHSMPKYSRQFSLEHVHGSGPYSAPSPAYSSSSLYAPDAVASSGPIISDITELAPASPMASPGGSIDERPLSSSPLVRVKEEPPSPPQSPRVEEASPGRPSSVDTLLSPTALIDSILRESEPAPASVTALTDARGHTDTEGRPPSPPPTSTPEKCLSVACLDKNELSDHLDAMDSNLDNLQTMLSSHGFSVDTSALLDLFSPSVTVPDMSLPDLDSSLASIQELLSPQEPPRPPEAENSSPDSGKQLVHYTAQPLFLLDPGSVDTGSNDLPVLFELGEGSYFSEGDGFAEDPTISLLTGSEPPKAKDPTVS
# Chain of ETV5 (P41161 whole entry): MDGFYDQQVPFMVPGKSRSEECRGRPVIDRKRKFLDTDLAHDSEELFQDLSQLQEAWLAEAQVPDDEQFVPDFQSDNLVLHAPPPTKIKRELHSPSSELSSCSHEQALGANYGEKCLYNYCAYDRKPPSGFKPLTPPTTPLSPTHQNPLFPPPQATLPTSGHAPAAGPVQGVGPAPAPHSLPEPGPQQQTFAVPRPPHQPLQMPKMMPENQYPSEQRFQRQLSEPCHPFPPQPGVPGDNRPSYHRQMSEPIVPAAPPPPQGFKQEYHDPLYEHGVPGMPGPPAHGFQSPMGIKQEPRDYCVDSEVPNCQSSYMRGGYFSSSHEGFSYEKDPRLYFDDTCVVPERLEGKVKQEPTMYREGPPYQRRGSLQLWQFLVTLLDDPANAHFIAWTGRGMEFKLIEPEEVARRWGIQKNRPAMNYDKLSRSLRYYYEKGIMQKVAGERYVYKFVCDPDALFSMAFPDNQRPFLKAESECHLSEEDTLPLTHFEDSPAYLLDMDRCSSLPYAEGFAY
# Chain of ELF4 (Q99607 whole entry): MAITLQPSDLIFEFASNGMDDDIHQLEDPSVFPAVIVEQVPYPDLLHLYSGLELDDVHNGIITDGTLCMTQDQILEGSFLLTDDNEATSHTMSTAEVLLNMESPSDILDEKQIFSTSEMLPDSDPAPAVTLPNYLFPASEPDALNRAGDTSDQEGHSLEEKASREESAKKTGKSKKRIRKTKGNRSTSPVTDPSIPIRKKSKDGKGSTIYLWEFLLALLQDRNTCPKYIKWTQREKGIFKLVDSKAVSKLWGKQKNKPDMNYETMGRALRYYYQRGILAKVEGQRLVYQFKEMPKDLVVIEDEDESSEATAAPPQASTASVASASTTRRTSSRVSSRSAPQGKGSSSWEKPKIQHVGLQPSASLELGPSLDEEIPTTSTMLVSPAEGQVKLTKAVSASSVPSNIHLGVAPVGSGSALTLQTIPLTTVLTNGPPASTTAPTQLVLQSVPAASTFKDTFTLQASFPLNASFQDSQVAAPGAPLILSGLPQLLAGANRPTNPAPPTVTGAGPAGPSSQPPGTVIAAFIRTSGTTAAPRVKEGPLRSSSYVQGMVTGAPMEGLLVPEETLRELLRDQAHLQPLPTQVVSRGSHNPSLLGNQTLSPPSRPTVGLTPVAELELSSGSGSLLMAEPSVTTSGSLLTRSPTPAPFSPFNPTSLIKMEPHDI
# Chain of ETV1 (P50549 whole entry): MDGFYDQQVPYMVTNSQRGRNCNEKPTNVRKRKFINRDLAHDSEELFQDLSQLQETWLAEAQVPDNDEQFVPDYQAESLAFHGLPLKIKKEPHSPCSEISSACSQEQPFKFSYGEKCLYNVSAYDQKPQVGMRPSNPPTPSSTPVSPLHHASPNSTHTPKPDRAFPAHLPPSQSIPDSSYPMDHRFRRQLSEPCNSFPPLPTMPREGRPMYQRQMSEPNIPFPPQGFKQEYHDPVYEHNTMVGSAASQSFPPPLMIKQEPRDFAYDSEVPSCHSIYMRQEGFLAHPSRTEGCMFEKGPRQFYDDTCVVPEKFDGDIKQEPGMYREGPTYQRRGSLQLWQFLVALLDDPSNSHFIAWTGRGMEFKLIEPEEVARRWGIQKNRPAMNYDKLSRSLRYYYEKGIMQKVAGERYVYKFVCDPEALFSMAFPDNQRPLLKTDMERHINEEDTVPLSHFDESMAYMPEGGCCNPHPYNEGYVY
# Chain of CRX (O43186 whole entry): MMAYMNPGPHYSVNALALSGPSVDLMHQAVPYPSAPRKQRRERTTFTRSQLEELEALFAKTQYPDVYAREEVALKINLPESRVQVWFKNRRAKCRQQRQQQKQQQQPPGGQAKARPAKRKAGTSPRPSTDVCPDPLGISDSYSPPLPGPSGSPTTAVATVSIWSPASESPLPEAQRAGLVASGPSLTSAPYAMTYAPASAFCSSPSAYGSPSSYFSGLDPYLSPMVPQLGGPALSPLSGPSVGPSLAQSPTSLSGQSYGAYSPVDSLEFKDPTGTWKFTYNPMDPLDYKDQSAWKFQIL
# Chain of ETV6 (P41212 whole entry): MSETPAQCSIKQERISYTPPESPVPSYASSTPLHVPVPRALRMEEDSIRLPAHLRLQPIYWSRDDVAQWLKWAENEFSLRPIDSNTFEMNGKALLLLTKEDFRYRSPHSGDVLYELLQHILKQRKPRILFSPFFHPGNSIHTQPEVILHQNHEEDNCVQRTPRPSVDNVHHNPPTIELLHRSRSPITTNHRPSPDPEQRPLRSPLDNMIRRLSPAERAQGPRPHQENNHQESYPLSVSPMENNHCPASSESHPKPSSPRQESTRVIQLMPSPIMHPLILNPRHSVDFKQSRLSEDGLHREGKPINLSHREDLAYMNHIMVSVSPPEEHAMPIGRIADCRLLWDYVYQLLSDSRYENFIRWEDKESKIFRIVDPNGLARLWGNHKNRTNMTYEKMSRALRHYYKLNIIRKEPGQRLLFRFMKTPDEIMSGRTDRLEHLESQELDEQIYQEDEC
sequence,measurement,setting,value
GCTCCT,binding signal,[1],"1.46 fold enrichment (6-mer frequency, TF over GST control)"
same,binding signal,[2],"1.4 fold enrichment (6-mer frequency, TF over GST control)"
same,binding signal,[3],"1.29 fold enrichment (6-mer frequency, TF over GST control)"
same,binding signal,[4],"1.44 fold enrichment (6-mer frequency, TF over GST control)"
same,binding signal,[5],"1.51 fold enrichment (6-mer frequency, TF over GST control)"
same,binding signal,[6],"1.33 fold enrichment (6-mer frequency, TF over GST control)"
same,binding signal,[7],"1.57 fold enrichment (6-mer frequency, TF over GST control)"
same,binding signal,[8],"1.57 fold enrichment (6-mer frequency, TF over GST control)"
same,binding signal,[9],"1.34 fold enrichment (6-mer frequency, TF over GST control)"
same,binding signal,[10],"1.46 fold enrichment (6-mer frequency, TF over GST control)"
same,binding signal,[11],"1.54 fold enrichment (6-mer frequency, TF over GST control)"
same,binding signal,[12],"1.61 fold enrichment (6-mer frequency, TF over GST control)"
same,binding signal,[13],"1.45 fold enrichment (6-mer frequency, TF over GST control)"
same,binding signal,[14],"1.54 fold enrichment (6-mer frequency, TF over GST control)"
same,binding signal,[15],"1.43 fold enrichment (6-mer frequency, TF over GST control)"
same,binding signal,[16],"1.44 fold enrichment (6-mer frequency, TF over GST control)"
same,binding signal,[17],"1.37 fold enrichment (6-mer frequency, TF over GST control)"
same,binding signal,[18],"1.5 fold enrichment (6-mer frequency, TF over GST control)"
